Experiment [1] deals with Metallo-beta-lactamase type 2 (Klebsiella pneumoniae) (UniProt C7C422). Put plainly: qHTS to identify inhibitors of the New Delhi Metallo-beta-lactamase (NDM): assay validation screen against the NCATS LOPAC Collection (AID 1794843). Further: on the % scale 0 is the no-effect control and ±100 the full control effect. Particulars: NDM-1 enzyme, nitrocefin hydrolysis, absorbance 485 nm; series mostly up to 38.4 µM. In a few lines:
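Absorbance at 485 nm from nitrocefin turnover (50 uM solution added), read at plateau, gives the read-out. Compounds in DMSO were incubated first with 2 nM final NDM-1 in pH 7.0 HEPES buffer containing 1 uM ZnSO4 and 0.01% Tween20.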
Background: Quantitative high-throughput screening tests each substance at several concentrations.

In experiment [2] the target is Phospholipid hydroperoxide glutathione peroxidase GPX4 (Homo sapiens) (UniProt P36969). In words: Primary qHTS Assay for Inhibitors of Recombinant Selenoprotein Glutathione Peroxidase 4 (GPX4) (AID 1845192). Further: nearly all actives have a fitted effect of over 65% in size. Conditions: recombinant GPX4, GR-coupled NADPH fluorescence, 15 min; series mostly up to 50 µM. In a few lines:
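qHTS, GR-coupled: GPX4 200 nM + cpd 30 min RT → GSH 1 mM, NADPH 0.5 mM, GR 100 nM → CHP 0.5 mM start; fluor 340/450 at t0 and t15 min; no-enzyme wells as control.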

In experiment [3] the target is Glutathione peroxidase 1 (Homo sapiens) (UniProt P07203). In words: Primary qHTS Assay for Inhibitors of Recombinant Selenoprotein Glutathione Peroxidase 1 (GPX1) (AID 1845191). Further: nearly all actives have a fitted effect of over 65% in size. Conditions: recombinant GPX1, GR-coupled NADPH fluorescence, 15 min; series mostly up to 48.8 µM. In a few lines: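 GPX1 10 nM, GR 100 nM, GSH 1 mM, NADPH 0.5 mM, CHP 0.5 mM (final). 30-min cpd preincubation, RT. Ex340/Em450 read t=0, t=15 min.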

Experiment [4] is described as follows: Quantitative High-Throughput drug screen in 47 multiple myeloma cell lines against the NCATS MIPE library collection: AMO1_DSMZ cell viability assay (AID 1918927; further: nearly all actives have a fitted effect of over 30% in size; further: potency means the concentration at half of the fitted maximal effect). Particulars: AMO1 myeloma cells viability, CellTiter-Glo ATP luminescence, 48 h; series mostly up to 45.8 µM. In a few lines:
(§1)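 Myeloma cell lines, 500 cells per well, exposed to MIPE 4.0 library compounds for 48 h at 37C, 5% CO2. Viability from ATP by CellTiter-Glo luminescence; normalised to DMSO (100%) and media-only (0%) wells.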
A general note: ATP-based viability assays read luminescence as a measure of living cells.

Experiment [5] in a line: Quantitative High-Throughput drug screen in 47 multiple myeloma cell lines against the NCATS MIPE library collection: ARP1_JJKsccF8 cell viability assay (AID 1918928; further: nearly all actives have a fitted effect of over 40% in size; further: potency means the concentration at half of the fitted maximal effect). Conditions: ARP1 myeloma cells viability, CellTiter-Glo ATP, 48 h; series mostly up to 45.8 µM. The method, boiled down: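 CellTiter-Glo luminescence after 48 h exposure gives viability, scaled between DMSO-only (100%) and media-only (0%) controls. Library compounds are pinned onto 500 myeloma cells per well, incubated at 37C with 5% CO2.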

The nature of experiment [6]: Quantitative High-Throughput drug screen in 47 multiple myeloma cell lines against the NCATS MIPE library collection: ARD_JJKsccE7 cell viability assay (AID 1918929; further: potency means the concentration at half of the fitted maximal effect). Conditions: ARD myeloma cell line viability, CellTiter-Glo, 48 h; series mostly up to 45.8 µM. In a few lines:
as §1

Experiment [7] can be described thus: Quantitative High-Throughput drug screen in 47 multiple myeloma cell lines against the NCATS MIPE library collection: Delta47_JCRB cell viability assay (AID 1918925; further: nearly all actives have a fitted effect of over 45% in size; further: potency means the concentration at half of the fitted maximal effect). Conditions: Delta47 myeloma viability, CellTiter-Glo ATP, 48 h; series mostly up to 45.8 µM. The method, boiled down:
as §1

Experiment [8] can be described thus: NCATS anti-infectives library activity on HEK293 viability as a counter-qHTS vs the C. elegans viability qHTS (AID 1745854). Further: on the % scale 0 is the no-effect control and ±100 the full control effect. Conditions: HEK293 viability counter-screen; series mostly up to 41.8 µM. In a few lines:
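Cytotoxicity counter-screen to a worm viability qHTS: CellTiter-Glo luminescence read 10 min after reagent addition. Compounds (final up to 41.7 uM, a 1:5 dilution series) incubated 24 hr at 37C with 1,500 HEK293 cells per well; digitonin control.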

Experiment [9] is described as follows: NCATS anti-infectives library activity on the primary C. elegans qHTS viability assay (AID 1745855; calls by dose curve; further: potency means the concentration at half of the fitted maximal effect). Particulars: C. elegans worm area imaging, day 7. In a few lines:
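GFP read-out by 488 nm laser cytometry at day 0, 3 and 7, gated on object perimeter, area and peak intensity, scored viability of PE254-GFP-FLuc worms exposed to compound in S medium with bacterial capsules at 21 °C.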

The target of experiment [10] is Phenylethanolamine N-methyltransferase (Homo sapiens) (UniProt P11086). Put plainly: Confirmatory Screen for Target Class Profiling of Small Molecule Inhibitors of Methyltransferases (AID 1745852). Conditions: MTase-Glo luminescence, SAH detection, recombinant enzyme; measured here: PNMT max response; stronger effect = lower value.
For experiment [11], the target named is Nuclear receptor subfamily 1 group I member 3 (Homo sapiens) (UniProt Q14994). Put plainly: Primary qHTS for antagonist of constitutive androstane receptor (CAR) against the NCATS DSHEA and TCM libraries (AID 1794836). Particulars: CAR reporter cell assay, antagonist mode, luciferase; series mostly up to 40 µM. In a few lines: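 HepG2 cells stably carrying hCAR and a CYP2B6 luciferase reporter (2,500 cells/well) attached for 5 h, then received compounds with 48 uM CITCO for 24 h at 37C. ONE-Glo luminescence read antagonism; CellTiter-Fluor (405/540 nm) gave viability.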

Experiment [12] is described as follows: Viability counterscreen for antagonist of constitutive androstane receptor (CAR) against the NCATS DSHEA and TCM libraries (AID 1794837).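 Further: compound exposure lasted 24 h before viability reading; 0% is about no effect.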 Particulars: CAR reporter cell line viability counterscreen, qHTS; series mostly up to 40 µM. The method, boiled down:
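Fluorescence from CellTiter-Fluor reports live-cell protease activity in HepG2-CYP2B6-hCAR cells treated for 24 h with substances alongside 48 uM CITCO.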

Experiment [13] in a line: Viability counterscreen for agonist of constitutive androstane receptor (CAR) against the NCATS DSHEA and TCM libraries (AID 1794838). Further: 0% is about no effect. Particulars: HepG2 cell viability counterscreen, CAR agonist assay; series mostly up to 40 µM. In a few lines: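 In agonist mode, PK11195 is added at 0.75 uM final to HepG2-CYP2B6-hCAR cells dosed with test substances. Cultures incubate 24 h at 37C before a protease-based fluorogenic viability readout.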
(A counterscreen serves to expose hits that act by an unwanted route or on another target.)

In experiment [14] the target is Nuclear receptor subfamily 1 group I member 3 (Homo sapiens) (UniProt Q14994). In words: Primary qHTS for agonist of constitutive androstane receptor (CAR) against the NCATS DSHEA and TCM libraries (AID 1794839). Further: potency means the concentration at half of the fitted maximal effect. Particulars: CAR agonist reporter cells, qHTS luminescence. In a few lines:
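Cells stably carrying hCAR and a CYP2B6 reporter (HepG2 background) are seeded and allowed 5 h to adhere. Substances at multiple concentrations are added alongside 0.75 µM PK11195, and luciferase signal is measured after 24 h.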

Experiment [15] is described as follows: HepG2 viability counterscreen (readout 2: ATP content) against the NCATS DSHEA and TCM libraries (AID 1794840).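 Further: HepG2 cells exposed to substances for about 24 h; 0% is about no effect.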 Conditions: ATP content luminescence; series mostly up to 27.3 µM. In a few lines: (§2)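 Cytotoxicity was assessed in HepG2 cells plated at 1,000 cells/well and exposed for about 24 hours to a concentration series. Protease activity and ATP content were measured sequentially in each well.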

Experiment [16] in a line: HepG2 viability counterscreen (readout 1: protease activity) against the NCATS DSHEA and TCM libraries (AID 1794841).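 Further: cells exposed to compounds for about 24 h before the protease read; 0% is about no effect.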 Conditions: qHTS concentration series; series mostly up to 27.3 µM. In a few lines: as §2

Records with an inconclusive call do not appear. Activity calls are given as the source filed them. Unless noted, the call rests on the fitted dose curve; in most records, active means well fitted curve in the direction sought with a large enough effect; inconclusive means small, poorly fitted or top-dose-only effect, or another doubt; inactive means no such curve, though single readings can be large; an effect the other way counts as inactive or inconclusive.

Sequence of Phospholipid hydroperoxide glutathione peroxidase GPX4 (Homo sapiens) (P36969 whole entry, looked up): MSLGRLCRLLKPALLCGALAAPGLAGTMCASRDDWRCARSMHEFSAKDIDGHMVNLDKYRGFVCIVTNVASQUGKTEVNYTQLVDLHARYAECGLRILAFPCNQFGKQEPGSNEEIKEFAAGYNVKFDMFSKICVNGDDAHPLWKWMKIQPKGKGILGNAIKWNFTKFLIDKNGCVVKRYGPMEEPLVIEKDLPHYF
Sequence of Metallo-beta-lactamase type 2 (Klebsiella pneumoniae) (C7C422 whole entry, looked up): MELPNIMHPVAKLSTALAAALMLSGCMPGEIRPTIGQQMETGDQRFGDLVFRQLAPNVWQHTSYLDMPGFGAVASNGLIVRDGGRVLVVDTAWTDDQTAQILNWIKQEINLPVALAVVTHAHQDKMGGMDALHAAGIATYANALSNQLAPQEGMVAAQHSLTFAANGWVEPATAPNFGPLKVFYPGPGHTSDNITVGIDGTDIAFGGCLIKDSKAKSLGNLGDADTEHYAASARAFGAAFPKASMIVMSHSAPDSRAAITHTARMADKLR
Sequence of Glutathione peroxidase 1 (Homo sapiens) (P07203 whole entry, looked up): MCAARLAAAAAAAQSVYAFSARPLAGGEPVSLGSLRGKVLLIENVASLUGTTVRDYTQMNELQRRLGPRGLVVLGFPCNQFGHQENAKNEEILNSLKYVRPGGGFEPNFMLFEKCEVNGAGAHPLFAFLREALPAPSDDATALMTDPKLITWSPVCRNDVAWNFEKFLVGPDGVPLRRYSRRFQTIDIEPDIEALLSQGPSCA
Sequence of Phenylethanolamine N-methyltransferase (Homo sapiens) (P11086 whole entry, looked up): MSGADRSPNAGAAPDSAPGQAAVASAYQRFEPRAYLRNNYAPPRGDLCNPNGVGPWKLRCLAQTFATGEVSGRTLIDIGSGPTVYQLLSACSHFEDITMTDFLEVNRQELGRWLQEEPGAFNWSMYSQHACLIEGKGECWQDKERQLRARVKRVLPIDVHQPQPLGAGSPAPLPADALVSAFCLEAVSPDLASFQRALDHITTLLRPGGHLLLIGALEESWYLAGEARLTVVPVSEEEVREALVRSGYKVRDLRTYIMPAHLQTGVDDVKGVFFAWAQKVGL
Sequence of Nuclear receptor subfamily 1 group I member 3 (Homo sapiens) (Q14994 whole entry, looked up): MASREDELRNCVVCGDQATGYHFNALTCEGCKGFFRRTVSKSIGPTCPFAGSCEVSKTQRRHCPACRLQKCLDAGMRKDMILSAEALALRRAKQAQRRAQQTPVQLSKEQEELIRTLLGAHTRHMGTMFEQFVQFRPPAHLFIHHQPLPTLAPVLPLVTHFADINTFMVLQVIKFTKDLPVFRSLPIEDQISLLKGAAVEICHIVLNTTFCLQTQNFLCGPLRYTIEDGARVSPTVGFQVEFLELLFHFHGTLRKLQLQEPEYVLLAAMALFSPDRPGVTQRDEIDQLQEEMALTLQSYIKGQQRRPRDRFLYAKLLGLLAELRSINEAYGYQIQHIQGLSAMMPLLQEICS

Consider `CC(=O)[C@H]1CC[C@H]2[C@@H]3CC[C@H]4C[C@H](O)CC[C@]4(C)[C@H]3C(=O)C[C@]12C`, for which the outcome in experiment [1] was “inactive”. For the same compound, in experiment [2], the Potency entry is “inactive”.

Take `COc1ccccc1N1CCNCC1`: the outcome in experiment [1] was “inactive”. Besides, the Potency entry in experiment [3] and in experiment [2] was “inactive” throughout.

With `NCC1(CC(=O)O)CCCCC1`, in [1], the outcome is “inactive”. Also, the Potency result in experiment [3], in [2], in experiment [4], in experiment [5] and in experiment [6] was “inactive” throughout.

Take `COc1ccc(C(CN(C)C)C2(O)CCCCC2)cc1` (configuration not stated): in experiment [1], the outcome was “inactive”. The Potency result in experiment [3], in experiment [2], in [7], in experiment [5] and in [6] was “inactive” in each case.

`Cc1sc2c(c1C)C(c1ccc(Cl)cc1)=N[C@@H](CC(=O)OC(C)(C)C)c1nnc(C)n1-2`: the outcome in experiment [8] is “inactive”. For the same compound, the Potency is 4.09 µM (active) in [9]; 0.743 µM (active) in experiment [7]; 0.0833 µM (active) in [4]; 0.209 µM (active) in experiment [5]; 0.0418 µM (active) in experiment [6]. Besides, the Potency entry in experiment [2] was “inactive”.

In the case of `c1ccc(C2CC2)c(OCC2=NCCN2)c1`, in experiment [1], the outcome was “inactive”. The Potency entry in [2] was “inactive”.

Regarding `Nc1ccncc1`, the activity in experiment [10] was -0.809%. In experiment [1], the outcome was “inactive”. For the same compound, in [2], the Potency result was “inactive”.

In the case of `CC(C)=CCOc1c2occc2cc2ccc(=O)oc12`, in [10], the activity is -3.85%. Moreover, the outcome in experiment [11], in [12], in experiment [13], in [15], in [16] and in [1] was “inactive” in each case. Besides, the Potency in experiment [14] was 14.1 µM (active). The Potency entry in experiment [2] was “inactive”.

Regarding `O=C1NCN(c2ccccc2)C12CCN(CC1COc3ccccc3O1)CC2` (configuration not stated), the outcome in [1] was “inactive”. In experiment [2], the Potency result is “inactive”.

On to `Fc1ccc(C(OCCN2CCN(CCCc3ccccc3)CC2)c2ccc(F)cc2)cc1`, for which the outcome in [1] was “inactive”. The Potency entry in [3], in experiment [2] and in [4] was “inactive” throughout. The values for the Potency in experiment [7] and in experiment [5] were 8.33 µM (active) and 20.9 µM (active), respectively.

Regarding `NCC(O)c1ccc(O)cc1` (configuration not stated), the outcome in [1] was “inactive”. For the same compound, the Potency result in experiment [2] was “inactive”.

For the compound `CN1C[C@H](CNC(=O)OCc2ccccc2)C[C@@H]2c3cccc4c3c(cn4C)C[C@H]21`, the activity in experiment [10] was -5.43%. In addition, the outcome in [1] is “inactive”. The Potency result in [3] and in [2] was “inactive” throughout.

For the origin of these results see PubChem BioAssay (NCATS).
